{
  "source": "PubChem BioAssay (Tox21)",
  "note": "Several values for one entry are separate records, joined by “and”; a condition that tells them apart may be missing. Identical values can stand only once. Records with an inconclusive call do not appear. Activity calls are given as the source filed them. Calls come from the whole dose curve; as a rule, active = well fitted inhibition curve with a large enough effect in the repeat runs; inconclusive = weak or mixed curves; inactive = no such curve, though single readings can be large or run the other way.",
  "data": [
    {"biological_target": "Cytochrome P450 2C19 (Homo sapiens) (UniProt P33261)", "sequence (P33261 whole entry, looked up)": "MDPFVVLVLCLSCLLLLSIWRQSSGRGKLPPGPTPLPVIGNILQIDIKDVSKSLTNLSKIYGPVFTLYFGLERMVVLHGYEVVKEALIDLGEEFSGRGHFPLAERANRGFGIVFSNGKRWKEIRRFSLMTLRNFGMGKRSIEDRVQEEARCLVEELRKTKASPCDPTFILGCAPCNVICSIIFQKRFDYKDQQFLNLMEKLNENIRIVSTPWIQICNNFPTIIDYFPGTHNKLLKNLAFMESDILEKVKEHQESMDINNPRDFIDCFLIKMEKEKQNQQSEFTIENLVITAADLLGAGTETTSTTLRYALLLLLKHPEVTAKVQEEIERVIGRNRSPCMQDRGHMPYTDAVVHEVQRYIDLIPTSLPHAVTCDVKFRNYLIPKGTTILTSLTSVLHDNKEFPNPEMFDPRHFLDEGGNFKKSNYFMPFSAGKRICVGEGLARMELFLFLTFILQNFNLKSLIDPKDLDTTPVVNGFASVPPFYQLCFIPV", "test": "Cytochrome P450 Family 2 Subfamily C Member 19 (CYP2C19) small molecule antagonists: luciferase reporter qHTS assay (AID 1671197); note: nearly all actives have a fitted effect of over 65% in size; note: potency is the fitted concentration of half-maximal effect", "details": "P450-Glo CYP2C19 enzyme, luciferin luminescence, 1 h; series mostly up to 115 µM", "summary_of_the_method": "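P450-Glo CYP2C19 system: enzyme-substrate mix with compound 10 min at room temperature, then NADPH regeneration solution, 1 h at 37C. Proluciferin-to-luciferin conversion detected by luminescence after 20 min with detection reagent; ketoconazole as positive control.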", "values": [
      {"compound": "CC1(C)C(C=C(Cl)Cl)C1C(=O)OCc1cccc(Oc2ccccc2)c1", "note": "(stereo unspecified)", "Potency": "7.91 µM (active) and 3.17 µM (active)"},
      {"compound": "c1ccc2cc3ccccc3cc2c1", "Potency": "41.2 µM (active) and 79.6 µM (active)"},
      {"compound": "Cc1cccc(Nc2ccccc2C(=O)O)c1C", "Potency": "inactive"},
      {"compound": "CCC(Cc1c(I)cc(I)c(N)c1I)C(=O)O", "note": "(stereo unspecified)", "Potency": "inactive"},
      {"compound": "[O-]/[N+](=N\\O)c1ccccc1", "Potency": "62.7 µM (active) and 39.9 µM (active)"},
      {"compound": "O=S1(=O)CCCO1", "Potency": "inactive"},
      {"compound": "c1ccc2ncccc2c1", "Potency": "inactive"},
      {"compound": "CCC/C=C/C=O", "Potency": "19.5 µM (active)"},
      {"compound": "Nc1ccc(O)c(N)c1", "Potency": "35.3 µM (active) and 35.6 µM (active)"},
      {"compound": "COC(=O)C(C)Oc1ccc(Oc2ncc(C(F)(F)F)cc2Cl)cc1", "note": "(stereo unspecified)", "Potency": "40.4 µM (active) and 39.9 µM (active)"},
      {"compound": "C[C@]12CC[C@@H]3c4ccc(O)cc4CC[C@H]3[C@@H]1CC[C@@H]2O", "Potency": "7.95 µM (active) and 5.64 µM (active)"},
      {"compound": "OCCNCCO", "Potency": "inactive"},
      {"compound": "C=C[C@@]1(C)CC(=O)[C@]2(O)[C@@]3(C)[C@@H](O)CCC(C)(C)[C@@H]3[C@H](O)[C@H](OC(C)=O)[C@@]2(C)O1", "Potency": "39.9 µM (active)"},
      {"compound": "O=C1OC2(c3ccccc31)c1cc(I)c(O)c(I)c1Oc1c2cc(I)c(O)c1I", "Potency": "56.5 µM (active) and 18 µM (active) and 5.43 µM (active)"},
      {"compound": "C[C@]12CC[C@@H]3c4ccc(O)cc4CC[C@H]3[C@@H]1CC[C@H]2O", "Potency": "4.06 µM (active) and 17.8 µM (active)"},
      {"compound": "CCCCCCCCCCCCCO", "Potency": "71.8 µM (active) and 36.9 µM (active)"}
    ]}
  ]
}
